# Only some compounds are listed: those with a hit (about 3.3% of all), similar ones and a draw of the others.
# ERb coact inh: inhibitors of ERβ-SRC1 coactivator interaction, primary screen, biochemical, TR-FRET, ERβ LBD, SRC-1 peptide. AID 633, 2007. TR-FRET ER-beta LBD / SRC1-Cy5 peptide binding; receptor agonist-loaded with 1 µM estradiol. inhibition, % at 25.6 µM. Estrogen receptor beta (Homo sapiens), Q92731. 86,000 tested, 1.3% active;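 active = compounds whose percent inhibition of the receptor-coactivator binding signal exceeds about 50% in the single-dose screen, limit read from the data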;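 note: 0% = receptor plus peptide wells without compound and 100% = peptide-only wells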
# ERa coact pot: enhancers of ERα–SRC-1 coactivator binding, primary screen, biochemical, TR-FRET, ERα LBD, low estradiol; Estrogen receptor (Homo sapiens), P03372; TR-FRET ERalpha-LBD/SRC-Cy5 coactivator binding, 2 h; 100 = basal binding, no effect; coactivator binding (% of control), % at 25.6 µM; 86,000 tested, 1.3% active; AID 639, 2007; in the data active = activity above about 200%;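 note: binding measured in presence of low estradiol as agonist stimulus; 0% = peptide alone without receptor and 100% = receptor with peptide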
# ERa SRC1 inh: ERα–SRC-1 coactivator interaction inhibitors, primary screen, biochemical, TR-FRET, ERα LBD, estradiol-bound; Estrogen receptor (Homo sapiens), P03372; TR-FRET ER-alpha LBD / SRC-1 peptide; inhibition, % at 25.6 µM; 86,000 tested, 1.7% active; in the data active = inhibition above about 50%;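 note: 0% = receptor plus peptide control and 100% = peptide only without receptor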
# Smad3 FoxH1 inh: Smad3/FoxH1 peptide binding inhibitors, primary screen, biochemical, TR-FRET; Mothers against decapentaplegic homolog 3 (Homo sapiens), P84022; inhibition, % at 25 µM; 88,000 tested, 0.29% active; TR-FRET Smad3/Dy647-FoxH1 peptide binding, europium anti-His;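 active = compounds that reduce the energy-transfer binding signal between the protein and its labelled peptide by more than half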;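 note: 0% = Smad3 plus labelled peptide maximal FRET and 100% = peptide-only background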
# Target sequence (P84022 whole entry, looked up): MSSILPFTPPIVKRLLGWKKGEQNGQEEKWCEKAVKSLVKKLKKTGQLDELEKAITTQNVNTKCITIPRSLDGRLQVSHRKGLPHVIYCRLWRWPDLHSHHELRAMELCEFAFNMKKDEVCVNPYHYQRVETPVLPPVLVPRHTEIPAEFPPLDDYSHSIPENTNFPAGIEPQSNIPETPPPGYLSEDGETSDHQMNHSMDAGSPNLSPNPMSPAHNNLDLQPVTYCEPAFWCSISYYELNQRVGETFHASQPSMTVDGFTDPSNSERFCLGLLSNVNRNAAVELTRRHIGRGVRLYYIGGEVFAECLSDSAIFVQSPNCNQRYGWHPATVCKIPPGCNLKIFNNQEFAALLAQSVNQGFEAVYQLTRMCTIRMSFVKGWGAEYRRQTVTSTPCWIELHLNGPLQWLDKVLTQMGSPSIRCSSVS
# Candida biofilm: clotrimazole potentiators killing Candida biofilms, primary screen, with clotrimazole, Alamar Blue | C. albicans biofilm + clotrimazole | inhibition, % at 6 µM | 85,000 tested, 0.14% active | AID 834, 2007;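 active = inhibition above 20%; inactive = inhibition below 20%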;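 note: preformed 24 hr biofilms exposed to compound for 48 hr; 0% = biofilm without compound and 100% = blank killed by clotrimazole plus chlorhexidine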
# FAK inh: FAK kinase inhibitors, primary screen, biochemical; biochemical FAK kinase activity assay; AID 727, 2007; Focal adhesion kinase 1 (Homo sapiens), Q05397; 97,000 tested, 0.84% active; inhibition, %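 (tested at 7 µM)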; in the data active = inhibition above about 19%;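 note: 0% = DMSO and 100% = reference compound high control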
# Active calls of the source: *; · = not tested or not shown; [ ] = dose if it differs, or a comment.
SMILES,ERb coact inh,ERa coact pot,ERa SRC1 inh,Smad3 FoxH1 inh,Candida biofilm,FAK inh
CCOC(=O)c1sc(NC(=O)c2ccco2)nc1-c1ccccc1,8.5,271.1*[fluorescence artefact?],6.1,1.2,9.2,-10.2
COc1ccccc1-c1cc2nc(C)c(CCC(=O)NCc3ccco3)c(C)n2n1,-7.9,108.2,4.1,9.8,9.1,·
CNC[C@@H](SC)c1ccc(O)c(O)c1,·,·,·,15.0,·,·
Nc1ccc(N=Nc2ccc(-c3ccc(O)cc3)cc2)c2ccc(S(=O)(=O)O)cc12,·,·,·,17.5,·,·
O=C(Cc1cccs1)Nc1ccc(S(=O)(=O)Nc2ncccn2)cc1,84.0*,21.6,88.1*[fluorescence artefact?],3.9,7.1,9.1
COc1ccc(S(=O)(=O)N(C)CC(=O)Nc2cccc(C(C)=O)c2)cc1Cl,-1.2,88.3,-0.1,-9.0,-3.6,-0.3
O=C1c2ccccc2C(=O)N1Cc1cc(-c2ccc(Cl)cc2)no1,·,·,·,·,·,2.5
O=C(Cc1cccs1)Nc1nncs1,56.0*,64.1,38.8,10.4,-5.6,1.1
CCOc1ccc(-n2nc3ccc(NC(=O)c4ccc5c(c4)OCCO5)cc3n2)cc1,21.1,56.6,38.0,1.7,3.0,2.1
Cc1cc([N+](=O)[O-])c(C)c(Br)c1C,·,·,·,-4.9,·,·
COc1ccc2c(c1[N+](=O)[O-])CCC/C2=N/OC(=O)c1cccc2ccccc12,10.9,79.9,7.1,-6.4,1.3,3.4
Cc1nn2c([nH]c(=O)c3ccccc32)c1C=O,-5.0,135.5,-1.1,11.2,12.5,2.0
O=C(O)c1cccc(C(=O)O)c1S(=O)Cc1ccccc1 (centres undefined),·,·,·,26.9,·,·
COc1ccc(NC(=O)CSc2nc(N)c(C#N)cc2C#N)cc1,·,·,·,·,·,2.5
Cc1cc(=O)n(C)c(=O)n1CC(=O)N1CCCCCC1,-10.7,99.0,-6.0,-8.3,-5.8,0.7
O=C1COc2ccc(C(=O)CSc3nnc(Cc4cccs4)n3-c3ccc(Cl)cc3)cc2N1,-5.5,96.0,-0.7,3.7,3.9,-6.4
Clc1ccc(CN2CCCN(Cc3ccc(Cl)cc3)C2c2cc3ccccc3c3ccccc23)cc1,·,·,·,6.4,·,·
O=C(Nc1cccc(-c2cnc3ccccc3n2)c1)c1cccc(NC(=O)c2ccco2)c1,35.4,243.8*[fluorescence artefact?],59.2*,9.9,2.0,14.4
CCCCCNC(CC(=O)Nc1ccc(OC)cc1)C(=O)O (centres undefined),1.0,787.8*[fluorescence artefact?],-7.1,8.1,9.7,·
Cc1ccc(NC(=O)CN(C)c2ccc(S(=O)(=O)N3CCN(C)CC3)cn2)cc1,5.2,480.9*[fluorescence artefact?],-66.4,-8.6,7.8,3.5
CCc1sc(C(=O)Nc2ccsc2C(=O)OC)cc1Br,-0.1,236.7*,10.9,9.4,7.4,·
O=C(Nc1ccc2oc(-c3cccc4ccccc34)nc2c1)c1ncn[nH]1,·,·,·,·,·,3.9
Cc1ccc2oc(=O)c3cc(C(=O)N4CCN(c5ncccn5)CC4)sc3c2c1,29.1,141.6,74.2*[fluorescence artefact?],-12.3,7.7,·
O=C1C2C3C=CC(C2C(=O)N1CCCO)C1C2C(=O)N(CCCO)C(=O)C2C31 (centres undefined),·,·,·,·,·,2.2
Cc1cc(NC(c2cccnc2)c2ccc3cccnc3c2O)no1 (centres undefined),6.9,122.4,4.7,10.2,6.2,-0.5
SMILES,ERb coact inh,ERa coact pot,ERa SRC1 inh,Smad3 FoxH1 inh,Candida biofilm,FAK inh
Cc1nc2ccc(NC(=O)Cc3cccs3)cc2s1,44.1,59.8,61.6*[fluorescence artefact?],6.6,-3.7,·
CC(C)[C@@]12CC[C@]3(CC[C@@H]4[C@](C)(CCC[C@@]4(C)C(=O)O)[C@@H]3C1)[C@@H](CN)C2,·,·,·,15.1,·,·
O=C(Nc1ccc(-c2nc3cccnc3s2)cc1)c1ccco1,41.5,155.8,55.8*[fluorescence artefact?],-5.7,5.2,·
S=c1nc[nH]c2c1ncn2Cc1ccco1,·,·,·,65.4*,·,·
Cc1nn(Cc2ccccc2)c(C)c1NC(=O)CSc1nc(-c2ccccc2)nc2c1cnn2-c1ccccc1,36.8,150.0,72.4*[fluorescence artefact?],11.1,0.3,-2.8
CN(CCOC(=O)c1ccco1)Cc1ccccc1,-4.3,97.8,-11.0,6.0,70.4*,2.0
NCCCS(=O)(=O)O,7.1,87.8,-1.3,-8.2,6.9,·
O=C(Cn1c(=O)oc2cc(S(=O)(=O)N3CCc4ccccc43)ccc21)NC1CCCC1,-8.5,103.6,7.8,2.5,13.9,2.2
CSc1nc2ccc(NC(=O)C3CC(=O)N(Cc4ccccc4)C3)cc2s1 (centres undefined),-9.2,108.5,-4.5,1.2,4.2,-0.4
O=C(C1CCCO1)N1CCN(c2ccc(F)cc2)CC1 (centres undefined),16.2,101.2,-2.8,0.2,3.6,-2.3
NC(=O)c1cccc2c1C(=O)N(C1CCCCC1)C2,53.2*,54.3,53.2*[fluorescence artefact?],4.9,-9.9,-4.0
O=C(Nc1cccc(C(F)(F)F)c1)C1CCCN(S(=O)(=O)c2cnc[nH]2)C1 (centres undefined),-12.6,111.2,-3.2,0.5,-0.5,-1.6
C[C@@H](N)/C(N)=N\O,·,·,·,5.2,·,·
CCn1c2ccccc2c2cc(C3C(C#N)=C(C)NC(C)=C3C#N)ccc21,3.5,214.6*,6.5,6.1,4.2,8.9
CCCCCCc1cc2cc(-c3nnc(-c4cc(OC)c(OC)c(OC)c4)o3)c(=O)oc2cc1O,-0.2,224.0*[fluorescence artefact?],18.4,6.1,3.8,1.0
NC(=O)COc1ccc(C2c3c(oc4ccccc4c3=O)C(=O)N2CC2CCCO2)cc1 (centres undefined),70.2*,61.3,69.8*,77.1*,5.9,1.8
Cc1ccc2nc(-c3ccc(NC(=O)c4ccco4)cc3)[nH]c2c1,36.3,175.7,59.1*[fluorescence artefact?],-8.7,0.2,2.6
CCN(CC)c1ccc(-c2nn3c(-c4ccccc4OC)nnc3s2)cc1,15.1,366.0*,2.6,-7.9,5.3,3.8
O=C(Cn1cnc2c(oc3ccccc32)c1=O)c1ccccc1,-8.3,265.9*[fluorescence artefact?],-4.3,1.1,2.7,-0.2
O=C(CCCn1c(=S)[nH]c2cc3c(cc2c1=O)OCO3)N1CCc2ccccc2C1,50.7*,124.5,20.3,-0.7,-0.1,4.7
Cc1ccc(-n2ncc3c2ncn2c(-c4ccncc4)nnc32)cc1,31.5,89.5,66.0*[fluorescence artefact?],-3.2,-6.2,·
